Laboratory results taken from PubChem BioAssay (NCATS).
Records with an inconclusive call do not appear. Where a call stands in place of a potency, no number is given. Activity calls are given as the source filed them. Calls come from the whole dose curve; as a rule, active = well fitted curve in the direction sought with a large enough effect; inconclusive = small, poorly fitted or top-dose-only effect, or another doubt; inactive = no such curve, though single readings can be large; an effect the other way counts as inactive or inconclusive.

Experiments:
[1] = target: Cytochrome P450 3A4 (Homo sapiens) (UniProt P08684); assay: qHTS for inhibitors of CYP3A4 against the NCATS DSHEA and TCM libraries (AID 1919971);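 note: inhibition lowers luminescence from luciferin made by CYP3A4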
Cytochrome P450 3A4 (Homo sapiens), sequence (P08684 whole entry, looked up): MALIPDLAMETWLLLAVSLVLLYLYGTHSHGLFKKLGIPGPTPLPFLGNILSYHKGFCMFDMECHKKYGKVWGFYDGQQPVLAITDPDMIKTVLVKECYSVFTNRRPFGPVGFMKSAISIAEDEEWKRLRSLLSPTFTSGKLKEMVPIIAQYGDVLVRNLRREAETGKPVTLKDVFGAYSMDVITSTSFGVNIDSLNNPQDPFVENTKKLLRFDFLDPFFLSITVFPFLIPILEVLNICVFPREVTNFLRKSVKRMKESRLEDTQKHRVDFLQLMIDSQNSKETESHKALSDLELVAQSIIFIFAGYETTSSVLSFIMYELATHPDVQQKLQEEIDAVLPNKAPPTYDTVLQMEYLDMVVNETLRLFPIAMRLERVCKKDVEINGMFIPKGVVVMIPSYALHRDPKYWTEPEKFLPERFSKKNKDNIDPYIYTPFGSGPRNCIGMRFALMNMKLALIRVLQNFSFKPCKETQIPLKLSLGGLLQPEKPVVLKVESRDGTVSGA
Outline: (§1)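 Luminescent P450-Glo format: compounds preincubated 15 min with enzyme and luciferin substrate, reaction run 30-45 min after NADPH regeneration solution. Intraplate controls: ketoconazole for CYP3A4 and CYP2C19, sulfaphenazole for CYP2C9.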

[2] = target: Cytochrome P450 2C19 (Homo sapiens) (UniProt P33261); assay: qHTS for inhibitors of CYP2C19 against the NCATS DSHEA and TCM libraries (AID 1919974);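 note: luminescence from luciferin released by CYP2C19 oxidation of a pro-luciferin substrate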; note: potency is the fitted concentration of half-maximal effect
Cytochrome P450 2C19 (Homo sapiens), sequence (P33261 whole entry, looked up): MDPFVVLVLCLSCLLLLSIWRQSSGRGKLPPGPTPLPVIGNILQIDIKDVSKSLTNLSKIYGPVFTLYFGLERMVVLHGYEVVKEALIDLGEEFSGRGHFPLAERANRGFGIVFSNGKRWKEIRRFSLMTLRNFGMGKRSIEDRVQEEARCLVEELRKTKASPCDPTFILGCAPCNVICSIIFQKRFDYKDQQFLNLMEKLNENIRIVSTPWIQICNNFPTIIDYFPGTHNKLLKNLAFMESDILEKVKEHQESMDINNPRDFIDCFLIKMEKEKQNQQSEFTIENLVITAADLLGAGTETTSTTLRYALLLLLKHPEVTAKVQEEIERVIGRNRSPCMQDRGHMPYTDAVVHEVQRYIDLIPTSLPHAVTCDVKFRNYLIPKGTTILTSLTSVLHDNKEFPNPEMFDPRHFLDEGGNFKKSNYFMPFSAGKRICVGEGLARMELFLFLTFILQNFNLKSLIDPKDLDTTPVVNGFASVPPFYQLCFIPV
Outline: as §1

[3] = KB-3-1 P-gp reporter qHTS against the NCATS DSHEA and TCM libraries (AID 1919975); note: potency is the fitted concentration of half-maximal effect
Excerpt: (§2) Assay Development and Screening Technology Laboratory (ADST)
(§3) National Center for Advancing Translational Sciences (NCATS), Rockville, MD
(§4) National Institute of Health (NIH), Bethesda, Maryland
(§5) Dietary Supplements and Natural Products have minor oversight of their safety and efficacy. We assembled a collection of Dietary Supplements and Natural Products (DSNP) as well as Traditional Chinese Medicinal (TCM) Plant extracts, which were screened against an in vitro panel of assays, including a liver cytochrome p450 enzyme panel, CAR/PXR signaling pathways, and P-gp transporter assays, to assess their activity. This pipeline facilitated the interrogation of Natural Product-Drug Interaction (NaPDI) through prominent metabolizing pathways. In addition, we compared the activity profiles of the DSNP/TCM substances with those of an approved drug collection. Many of the approved drugs have well-annotated mechanisms of action (MOA) while the MOAs for most of the DSNP and TCM samples remain unknown. Based on the premise that compounds with similar activity profiles tend to share similar targets or MOA, we clustered the library activity profiles to identify overlap with the NCATS Pharmaceutical Collection to predict the MOAs of the DSNP/TCM substances. Overall, we highlight four significant bioactivity profiles (measured by p-values) as examples of this prediction. To assess broad cytotoxicity, we employed screening against a HepG2 cell line. In addition, transporter-mediated drug interactions are utilized in the characterization of DDIs using a P-glycoprotein (P-gp) assays. To profile potential P-gp activity, a differential cell viability was measured against two cell lines: a parental KB-3-1 human cervical adenocarcinoma cell line and the drug-resistant subline KB-8-5-11 that overexpresses P-gp.
(§6) To this end, we profiled both collections for potential CAR and/or PXR activity, employing a previously published 1536-well qHTS assay.
[1] […]
8; Read; Luminescence; ViewLux plate reader. […]
8. Luminescence intensity was detected using a PerkinElmer ViewLux microplate reader. […]

[4] = Dual reporter qHTS for agonist of Pregnane X Receptor (hPXR) against the NCATS DSHEA and TCM libraries: Fluorescence readout (AID 1920058)
Excerpt: as §2, §3, §4, §5, §6
[1] […]
8; Read; Fluorescence; ViewLux plate reader. […]
11; Read; Luminescence; ViewLux plate reader. […]

[5] = target: Nuclear receptor subfamily 1 group I member 2 (Homo sapiens) (UniProt O75469); assay: Dual reporter qHTS for agonist of Pregnane X Receptor (hPXR) against the NCATS DSHEA and TCM libraries: Luminescence readout (AID 1920059)
Nuclear receptor subfamily 1 group I member 2 (Homo sapiens), sequence (O75469 whole entry, looked up): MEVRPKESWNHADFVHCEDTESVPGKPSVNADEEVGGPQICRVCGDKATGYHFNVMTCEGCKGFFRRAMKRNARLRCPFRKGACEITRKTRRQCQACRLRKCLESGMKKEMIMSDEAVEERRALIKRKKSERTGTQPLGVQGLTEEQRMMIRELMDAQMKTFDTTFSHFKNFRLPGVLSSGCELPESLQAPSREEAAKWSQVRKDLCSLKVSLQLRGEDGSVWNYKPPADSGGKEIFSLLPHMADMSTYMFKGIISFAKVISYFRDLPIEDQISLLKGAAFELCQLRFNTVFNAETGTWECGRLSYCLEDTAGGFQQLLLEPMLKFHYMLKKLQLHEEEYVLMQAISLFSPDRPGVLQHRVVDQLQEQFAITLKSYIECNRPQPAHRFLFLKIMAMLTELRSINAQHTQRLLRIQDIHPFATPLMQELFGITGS
Outline: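 hPXR-Luc HepG2 cells, 2000/well in 5% charcoal-stripped FBS medium, attached 5 h, then exposed 24 h at 37C to compounds. Viability by CellTiter-Fluor, then luciferase luminescence with ONE-Glo.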

[6] = target: Nuclear receptor subfamily 1 group I member 2 (Homo sapiens) (UniProt O75469); assay: Dual reporter qHTS for antagonist of Pregnane X Receptor (hPXR) against the NCATS DSHEA and TCM libraries: Luminescence Readout (AID 1920060);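 note: HepG2 cells carrying hPXR luciferase reporter stimulated with rifampicin at 2 µM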
Outline: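 HepG2 hPXR-Luc, 2000 cells/well, charcoal-stripped FBS medium; 5 h attach; RIF 2 uM final; 24 h 37C/5% CO2; CellTiter-Fluor 1 h, fluor 405/540; ONE-Glo 30 min RT, lum.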

[7] = target: Cytochrome P450 2D6 (Homo sapiens) (UniProt P10635); assay: qHTS for inhibitors of CYP2D6 against the NCATS DSHEA and TCM libraries (AID 1919972); note: potency is the fitted concentration of half-maximal effect
Cytochrome P450 2D6 (Homo sapiens), sequence (P10635 whole entry, looked up): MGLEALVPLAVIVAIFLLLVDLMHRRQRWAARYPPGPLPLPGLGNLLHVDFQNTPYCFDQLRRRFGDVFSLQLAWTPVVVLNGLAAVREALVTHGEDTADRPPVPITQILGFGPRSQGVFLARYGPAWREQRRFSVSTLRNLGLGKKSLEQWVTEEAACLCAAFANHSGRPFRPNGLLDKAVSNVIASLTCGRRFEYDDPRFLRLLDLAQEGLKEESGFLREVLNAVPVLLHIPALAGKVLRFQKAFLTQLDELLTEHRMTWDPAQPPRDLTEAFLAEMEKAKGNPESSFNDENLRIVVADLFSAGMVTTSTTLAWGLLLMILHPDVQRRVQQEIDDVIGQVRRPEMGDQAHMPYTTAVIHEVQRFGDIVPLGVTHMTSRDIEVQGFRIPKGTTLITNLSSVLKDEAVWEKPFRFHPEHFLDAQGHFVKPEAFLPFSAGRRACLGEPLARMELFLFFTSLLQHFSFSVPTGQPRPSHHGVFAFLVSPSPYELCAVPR
Outline: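 Luminescent P450-Glo read-out of CYP2D6 turnover of a luciferin substrate after NADPH-driven reaction of 30-45 min at room temperature. Compounds were first preincubated 15 min with enzyme at titrated concentrations; quinidine was the intraplate control.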

[8] = target: Cytochrome P450 2C9 (Homo sapiens) (UniProt P11712); assay: qHTS for inhibitors of CYP2C9 against the NCATS DSHEA and TCM libraries (AID 1919973);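 note: luminogenic pro-luciferin CYP2C9 substrate turned into luciferin with NADPH regeneration; series mostly up to about 34 µM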
Cytochrome P450 2C9 (Homo sapiens), sequence (P11712 whole entry, looked up): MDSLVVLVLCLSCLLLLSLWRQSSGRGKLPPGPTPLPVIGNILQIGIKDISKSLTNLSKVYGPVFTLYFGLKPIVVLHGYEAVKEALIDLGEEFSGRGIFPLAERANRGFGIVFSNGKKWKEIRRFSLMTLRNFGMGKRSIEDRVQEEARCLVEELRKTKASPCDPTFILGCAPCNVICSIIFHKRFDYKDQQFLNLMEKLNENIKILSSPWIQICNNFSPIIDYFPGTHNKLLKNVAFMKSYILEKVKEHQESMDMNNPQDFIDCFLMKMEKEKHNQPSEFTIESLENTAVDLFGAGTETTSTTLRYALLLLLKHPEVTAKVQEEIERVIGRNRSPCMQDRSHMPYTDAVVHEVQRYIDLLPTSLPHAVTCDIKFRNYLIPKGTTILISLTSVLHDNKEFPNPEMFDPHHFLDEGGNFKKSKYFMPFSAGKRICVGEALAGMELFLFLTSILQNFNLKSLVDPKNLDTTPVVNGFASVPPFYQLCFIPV
Outline: as §1

[9] = qHTS Counterscreen for compound interference against the NCATS DSHEA and TCM libraries (AID 1919978); conditions: firefly luciferase detection reagent interference, luminescence;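 note: compounds preincubated with 1 µM D-luciferin or buffer before detection reagent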
Outline: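 Luminescence counterscreen for detection-kit interference: compounds at 19.5 nM–39.8 uM final, 15 min RT with 1 uM D-luciferin or buffer only; detection reagent added, 30 min RT, then read.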

[10] = target: Cytochrome P450 1A2 (Homo sapiens) (UniProt P05177); assay: qHTS for inhibitors of CYPIA2 against the NCATS DSHEA and TCM libraries (AID 1919976);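 note: light from luciferin formed by CYP1A2 from a pro-luciferin substrate; series mostly up to about 37 µM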
Cytochrome P450 1A2 (Homo sapiens), sequence (P05177 whole entry, looked up): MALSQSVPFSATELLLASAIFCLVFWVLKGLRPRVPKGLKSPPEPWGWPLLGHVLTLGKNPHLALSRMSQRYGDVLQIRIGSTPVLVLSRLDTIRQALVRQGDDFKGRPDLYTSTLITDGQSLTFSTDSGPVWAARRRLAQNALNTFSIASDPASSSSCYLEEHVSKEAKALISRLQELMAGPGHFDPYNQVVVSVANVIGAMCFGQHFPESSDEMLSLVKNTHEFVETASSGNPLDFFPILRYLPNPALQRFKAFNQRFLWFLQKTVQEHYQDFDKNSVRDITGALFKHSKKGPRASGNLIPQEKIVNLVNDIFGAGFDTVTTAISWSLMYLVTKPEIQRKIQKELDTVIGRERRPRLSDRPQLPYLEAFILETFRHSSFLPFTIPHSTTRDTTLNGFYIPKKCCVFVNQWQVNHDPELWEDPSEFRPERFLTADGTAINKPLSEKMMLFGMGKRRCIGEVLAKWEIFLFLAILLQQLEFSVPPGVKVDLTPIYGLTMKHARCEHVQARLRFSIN
Outline: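 Human CYP1A2 with pro-luciferin substrate (typically 100 mM KPO4), 15 min preincubation with compound, then 1x NADPH regeneration for 30-45 min at room temperature in the dark. Luciferin quantified by luciferase luminescence; furafylline intraplate control.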

SMILES | outcome [1] | Potency [2] | Potency [3] | outcome [4] | outcome [5] | outcome [6] | Potency [7] | outcome [8] | max response [9] | outcome [10]
O=C(O)c1cccnc1 | inactive | inactive | inactive | inactive | inactive | inactive |  |  |  | 
COc1ccc2cc3[n+](cc2c1OC)CCc1cc2c(cc1-3)OCO2 |  | inactive | 2000 nM (active) | inactive | inactive | inactive | 2240 nM (active) | inactive | -1.19% (inactive) | 
NNC(=O)c1ccncc1 |  | 12600 nM (active) | inactive | inactive | inactive | inactive | inactive |  | 1.88% (inactive) | inactive
